Measurements from PubChem BioAssay AID1671202 (University of Kansas High Throughput Screening Laboratory, 2021).
In all, about 190,000 compounds went through this assay and about 6,900 (3.6%) were called active. Many of the other results were omitted from the sample, so actives are more common in it than they were. A number with no mark means an inactive call. No stated cut-off is given here; in the data, active means inhibition above about 50%; inactive means the rest.

biological target: Huntingtin (Homo sapiens) (UniProt P42858); assay: mutant huntingtin-calmodulin interaction inhibitors – biochemical, AlphaScreen, primary screen (AID 1671202); conditions: AlphaScreen His-mHTT/GST-CaM binding, luminescence; at 15 µM, active compounds read high;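 further: 0% = both proteins with DMSO and 100% = one protein alone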
Sequence (P42858 whole entry, looked up, stated change not applied): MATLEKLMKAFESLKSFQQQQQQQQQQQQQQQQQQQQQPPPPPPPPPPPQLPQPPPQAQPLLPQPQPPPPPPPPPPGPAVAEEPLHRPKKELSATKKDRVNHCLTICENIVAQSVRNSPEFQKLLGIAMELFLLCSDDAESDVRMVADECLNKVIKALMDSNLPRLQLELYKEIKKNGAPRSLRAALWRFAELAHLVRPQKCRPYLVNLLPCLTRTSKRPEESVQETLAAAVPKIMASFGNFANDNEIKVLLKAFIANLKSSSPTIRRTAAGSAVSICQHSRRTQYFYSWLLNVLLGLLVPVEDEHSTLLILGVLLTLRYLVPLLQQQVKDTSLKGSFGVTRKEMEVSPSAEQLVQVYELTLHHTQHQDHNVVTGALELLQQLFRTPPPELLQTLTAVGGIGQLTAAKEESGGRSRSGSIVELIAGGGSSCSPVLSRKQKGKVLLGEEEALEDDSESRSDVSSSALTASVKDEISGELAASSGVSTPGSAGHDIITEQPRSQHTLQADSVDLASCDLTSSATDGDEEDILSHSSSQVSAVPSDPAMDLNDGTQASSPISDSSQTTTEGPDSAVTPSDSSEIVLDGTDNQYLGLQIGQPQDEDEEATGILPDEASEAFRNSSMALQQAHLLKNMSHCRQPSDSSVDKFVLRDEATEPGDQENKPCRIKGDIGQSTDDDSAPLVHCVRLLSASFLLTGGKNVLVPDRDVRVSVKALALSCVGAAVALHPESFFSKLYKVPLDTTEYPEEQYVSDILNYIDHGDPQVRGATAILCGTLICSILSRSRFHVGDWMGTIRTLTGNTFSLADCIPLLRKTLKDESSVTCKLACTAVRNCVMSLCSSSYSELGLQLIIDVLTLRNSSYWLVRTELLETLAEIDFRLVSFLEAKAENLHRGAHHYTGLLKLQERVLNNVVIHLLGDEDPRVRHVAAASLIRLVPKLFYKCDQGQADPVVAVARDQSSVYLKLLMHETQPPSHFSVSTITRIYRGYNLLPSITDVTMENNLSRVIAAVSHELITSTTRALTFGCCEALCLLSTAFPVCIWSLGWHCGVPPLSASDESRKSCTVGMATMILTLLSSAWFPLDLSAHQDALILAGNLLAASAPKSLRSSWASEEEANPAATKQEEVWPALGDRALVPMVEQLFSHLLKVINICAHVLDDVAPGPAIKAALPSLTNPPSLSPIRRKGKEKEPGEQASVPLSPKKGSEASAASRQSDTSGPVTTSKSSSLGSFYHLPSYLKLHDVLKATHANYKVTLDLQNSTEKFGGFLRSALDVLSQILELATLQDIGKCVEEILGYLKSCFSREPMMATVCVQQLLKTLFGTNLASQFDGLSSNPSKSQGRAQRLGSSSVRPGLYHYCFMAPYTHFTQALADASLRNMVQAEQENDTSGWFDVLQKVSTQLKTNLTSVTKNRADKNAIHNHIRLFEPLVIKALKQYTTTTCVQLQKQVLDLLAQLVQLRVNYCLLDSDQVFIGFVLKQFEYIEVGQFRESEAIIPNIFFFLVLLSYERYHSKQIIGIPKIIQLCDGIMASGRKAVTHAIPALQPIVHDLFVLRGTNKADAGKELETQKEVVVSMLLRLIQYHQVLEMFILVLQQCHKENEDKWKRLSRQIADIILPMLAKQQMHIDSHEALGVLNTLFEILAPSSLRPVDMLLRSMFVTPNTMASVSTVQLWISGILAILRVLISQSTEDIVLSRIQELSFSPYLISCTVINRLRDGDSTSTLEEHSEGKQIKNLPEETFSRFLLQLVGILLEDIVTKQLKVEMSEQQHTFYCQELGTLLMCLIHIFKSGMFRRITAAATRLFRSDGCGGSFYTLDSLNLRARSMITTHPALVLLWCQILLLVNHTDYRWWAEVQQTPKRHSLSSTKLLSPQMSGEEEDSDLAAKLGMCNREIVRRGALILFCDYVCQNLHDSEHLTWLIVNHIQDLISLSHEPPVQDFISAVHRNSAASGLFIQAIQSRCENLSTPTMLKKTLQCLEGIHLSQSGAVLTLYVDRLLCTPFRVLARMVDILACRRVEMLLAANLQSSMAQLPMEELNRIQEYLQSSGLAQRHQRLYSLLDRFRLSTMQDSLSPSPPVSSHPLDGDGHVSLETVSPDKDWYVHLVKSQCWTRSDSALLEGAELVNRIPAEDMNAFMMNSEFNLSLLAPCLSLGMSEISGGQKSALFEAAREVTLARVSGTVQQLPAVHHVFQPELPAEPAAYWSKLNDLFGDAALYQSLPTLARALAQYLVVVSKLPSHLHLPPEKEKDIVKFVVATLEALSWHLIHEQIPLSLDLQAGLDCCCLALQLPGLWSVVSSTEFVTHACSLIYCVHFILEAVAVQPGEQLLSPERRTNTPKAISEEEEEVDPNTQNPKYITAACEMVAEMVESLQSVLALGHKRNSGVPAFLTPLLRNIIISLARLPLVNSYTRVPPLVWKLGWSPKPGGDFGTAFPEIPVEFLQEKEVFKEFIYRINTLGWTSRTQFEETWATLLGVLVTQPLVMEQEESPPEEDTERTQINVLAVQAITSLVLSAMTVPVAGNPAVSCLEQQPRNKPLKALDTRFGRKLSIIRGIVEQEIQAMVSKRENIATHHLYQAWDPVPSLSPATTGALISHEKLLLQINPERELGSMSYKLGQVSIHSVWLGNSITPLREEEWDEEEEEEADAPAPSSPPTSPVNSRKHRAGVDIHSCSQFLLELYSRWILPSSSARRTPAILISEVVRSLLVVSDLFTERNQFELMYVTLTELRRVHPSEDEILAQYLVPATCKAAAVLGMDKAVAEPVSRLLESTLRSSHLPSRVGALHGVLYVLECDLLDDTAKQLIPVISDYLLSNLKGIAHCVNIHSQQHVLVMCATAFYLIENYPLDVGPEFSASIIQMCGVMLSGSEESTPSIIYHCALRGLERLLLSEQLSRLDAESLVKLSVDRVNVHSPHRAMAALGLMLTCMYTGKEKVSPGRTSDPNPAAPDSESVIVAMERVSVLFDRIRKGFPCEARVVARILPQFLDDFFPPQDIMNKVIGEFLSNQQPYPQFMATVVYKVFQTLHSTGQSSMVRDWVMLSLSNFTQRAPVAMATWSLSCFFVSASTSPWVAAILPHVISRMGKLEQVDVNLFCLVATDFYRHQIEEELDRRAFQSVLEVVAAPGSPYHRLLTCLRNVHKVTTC

How did the inhibition turn out when `O=C(NCc1ccc(F)cc1)C1CCN(c2cnn(Cc3ccccc3)c(=O)c2)CC1` was run?
The inhibition was 2.29%.

`CC(C)CCNC(=O)C1CC(=O)N(CCc2c[nH]c3ccc(Cl)cc23)C1` (stereo unspecified) was tested. Which inhibition did it give?
Its inhibition is 25.8%.

Which inhibition does the source give for `N#CC1=C(N)Oc2c(c(=O)[nH]c3ccccc23)C1c1cccs1` (stereo unspecified) here?
The inhibition was 8%.

For `O=C(COc1coc(CN2CCc3ccccc32)cc1=O)NCc1ccco1`, which inhibition is on record?
The inhibition was 19.5%.

With `O=c1oc2ccc(Br)cc2cc1-c1ccc2c(c1)OCO2` as the compound, how does the inhibition read?
The inhibition was -1%.

Which inhibition does the source give for `COc1ccccc1-n1c(C)nc2cc(C(=O)NCc3cccnc3)ccc21` here?
Its inhibition is 0%.

`O=C1CSC(c2cccc([N+](=O)[O-])c2)N1c1cc(Cl)ccc1O` (stereo unspecified) was tested. Which inhibition did it give?
The inhibition was 8%.

Which inhibition does the source give for `CCOc1ccccc1NC(=O)N1CCC2(CC1)c1cccn1-c1ccc(C)cc1N2CC` here?
The inhibition was 50.5% (active).

With `Cc1ccc(N2C(=O)CSC2c2ccccc2[N+](=O)[O-])cc1Cl` (stereo unspecified) as the compound, how does the inhibition read?
The inhibition was 16%.

`O=C(Nc1ccc(C(F)(F)F)cc1)N1CCc2c(nc[nH]c2=O)C1` was tested. Which inhibition did it give?
The inhibition was -3.4%.

Which inhibition does the source give for `CN1CCCc2cc(C(CNC(=O)C(=O)NC3CCCCC3)N(C)C)ccc21` (stereo unspecified) here?
Its inhibition is 5.1%.

How did the inhibition turn out when `CCCc1[nH]nc2c1C1(CCOCC1)C(C#N)=C(N)O2` was run?
The inhibition was -0.61%.

Which inhibition does the source give for `COc1cc(OC)c(N2C=C(C#N)S(=O)(=O)c3ccc(F)cc32)cc1Cl` here?
The inhibition was -0.3%.

`Cc1cc(C(=O)N2CCC(CCOc3ccc(F)cc3)CC2)no1` was tested. Which inhibition did it give?
The inhibition was -3.47%.

`CC1=C(C#N)C(=O)NC(=O)/C1=C\c1ccc(-c2ccc(Cl)c(C(=O)O)c2)o1` was tested. Which inhibition did it give?
The inhibition was 13%.

`COc1cc(Cl)c(NC(=O)C2CCCN(C(=O)c3cc(C)cc(C)c3)C2)c(OC)c1` (stereo unspecified) was tested. Which inhibition did it give?
The inhibition was 1.7%.

How did the inhibition turn out when `COc1ccccc1N1CCN(C(=O)Cc2csc(Nc3nc(C)cc(C)n3)n2)CC1` was run?
Its inhibition is 65% (active).

For `CCC(=O)Oc1ccc2c(C)c(-c3ccccc3)c(=O)oc2c1`, which inhibition is on record?
Its inhibition is -4.1%.

`O=C(NCCc1ccc(Cl)cc1)c1cnn2c3c(cnc12)CCCC3` was tested. Which inhibition did it give?
Its inhibition is -0.73%.

For `O=[N+]([O-])c1c(Cl)cc(Cl)c2nsnc12`, which inhibition is on record?
The inhibition was 88% (active).

`COc1ccc(C2C3=C(CC(C)(C)CC3=O)N=C3c4ccccc4C(=O)C32)cc1` (stereo unspecified) was tested. Which inhibition did it give?
The inhibition was 62% (active).

Which inhibition does the source give for `CCOc1ccccc1NC(=O)c1nn(-c2ccccc2OC)c(=O)c2ccccc12` here?
The inhibition was -4%.

`CCOc1ccc(/C=C(\C#N)c2nc3ccc(C)cc3[nH]2)cc1OC` was tested. Which inhibition did it give?
Its inhibition is 5.8%.

`Cc1nnc2ccc(S(=O)(=O)N(Cc3ccc(F)cc3)c3ccccc3)cn12` was tested. Which inhibition did it give?
Its inhibition is 54.8% (active).

`COc1ccc(C2CC(c3ccc(C)cc3)Nc3nc(N)nn32)cc1` (stereo unspecified) was tested. Which inhibition did it give?
Its inhibition is 11.1%.

Which inhibition does the source give for `Cc1ccccc1-n1c(=O)n(C2CC2)c(=O)c2c1ncn2Cc1c(F)cccc1F` here?
The inhibition was -4.6%.

`Cc1ccc(COCc2nn(C)c3c2CN(C(=O)Nc2cccc(C)c2)CC3)cc1` was tested. Which inhibition did it give?
Its inhibition is 30.3%.

Which inhibition does the source give for `C=CCN(CC=C)S(=O)(=O)c1ccc(C(=O)Nc2nnc(-c3ccc(F)cc3)o2)cc1` here?
Its inhibition is 6%.

Which inhibition does the source give for `COc1ccc(C=C2Oc3c(ccc4c3CN(Cc3ccc(OC)c(OC)c3)CO4)C2=O)cc1OC` here?
The inhibition was 44%.

For `COc1ccc(/C=C2/C(=O)N(c3ccccc3)N=C2C)c(OC)c1`, which inhibition is on record?
Its inhibition is 25%.

With `COc1cccc2cc(-c3nc(-c4ccc5c(c4)OCO5)cs3)c(=O)oc12` as the compound, how does the inhibition read?
Its inhibition is -9%.

How did the inhibition turn out when `CN(C(=O)Cc1c[nH]c2ccccc12)C1(C(=O)NC2CCCCC2)CCCCC1` was run?
The inhibition was 6%.

`COc1ccc(CC(=O)Nc2ccc(S(=O)(=O)Nc3c(C)cc(C)cc3C)cc2)cc1` was tested. Which inhibition did it give?
The inhibition was 13%.

For `Cc1cccc(-c2cc(C3CCN(S(=O)(=O)c4cccc(C#N)c4)CC3)[nH]n2)c1`, which inhibition is on record?
The inhibition was 7.83%.

Which inhibition does the source give for `COc1cc(Cl)ccc1C(=O)N1CCC(c2nc(CCNC(C)=O)cs2)CC1` here?
Its inhibition is 5.03%.

How did the inhibition turn out when `O=C(Nc1cc(Cl)ccc1O)c1nn2c(c1Cl)NC(c1cccs1)CC2C(F)(F)F` (stereo unspecified) was run?
The inhibition was 90% (active).

For `COc1ccc(CN2CCc3nc(Nc4ccccc4)ncc3C2)c(OC)c1OC`, which inhibition is on record?
The inhibition was 47.4%.

`O=C(Nc1ccc(S(=O)(=O)Nc2ccccn2)cc1)C1OC2OC3(CCCCC3)OC2C2OC3(CCCCC3)OC12` (stereo unspecified) was tested. Which inhibition did it give?
The inhibition was 22.5%.

With `COc1cccc(C(=O)N(CC#N)CC#N)c1` as the compound, how does the inhibition read?
Its inhibition is 4.4%.

How did the inhibition turn out when `COCCNC(=O)c1ccc2c(c1)ncn2-c1ccc(C)c(Cl)c1` was run?
Its inhibition is 24%.

With `COc1ccc(-c2nc(-c3cccc(-c4ccnn4C)c3)no2)cc1F` as the compound, how does the inhibition read?
The inhibition was -14.7%.

Which inhibition does the source give for `COc1cc(NC(=O)C2CN(C(=O)c3ccncc3)CC23CCCCC3)cc(OC)c1` (stereo unspecified) here?
Its inhibition is 87.6% (active).

With `O=C1CC(c2ccccc2)=NN1c1ccc([N+](=O)[O-])cc1` as the compound, how does the inhibition read?
Its inhibition is 91% (active).

For `COC(=O)c1ccc(Cl)cc1NC(=O)N1CCOc2ccccc21`, which inhibition is on record?
The inhibition was -2.93%.

`CN(C)C(=O)c1cc2c(s1)CCC(C(=O)Nc1ccc(F)cc1F)C2` (stereo unspecified) was tested. Which inhibition did it give?
Its inhibition is 3.95%.

With `CCOC(=O)N1CCN(Cc2nc(-c3ccc(N4CCCCCC4)nc3)no2)CC1` as the compound, how does the inhibition read?
Its inhibition is 78.7% (active).

With `CCCCCCOc1ccc(NC(=O)CC2SC(=N)NC2=O)cc1` (stereo unspecified) as the compound, how does the inhibition read?
Its inhibition is 1%.

With `COc1ccc(/C=C2\N=C(c3ccc(Cl)c([N+](=O)[O-])c3)OC2=O)cc1OC` as the compound, how does the inhibition read?
Its inhibition is 7%.

For `CC(C)(C)NC(=O)N1CCC(CNS(=O)(=O)c2ccc(Br)s2)CC1`, which inhibition is on record?
Its inhibition is -7.3%.

With `O=C(Nc1cccc(F)c1)N1CCC(N2CCN(Cc3ccc(F)cc3)C2=O)CC1` as the compound, how does the inhibition read?
Its inhibition is 13%.

Which inhibition does the source give for `O=C(c1ccc(C(F)(F)F)s1)N1CCc2c(nc3cc(-c4ccccc4)[nH]n3c2=O)C1` here?
Its inhibition is 42.1%.
